From PubChem
Only some compounds are listed: those with a hit (about 7.8% of all), similar ones and a draw of the others.
VACV mCherry inh – inhibitors of vaccinia virus infection (mCherry reporter signal). Vaccinia virus mCherry reporter infection, fluorescence. Potency, µM (highest dose often 36.5 µM), for the others: at the highest dose activity change, negative = inhibition, usual class: inhibitors. 310,000 compounds, 0.63% hits. AID 720579; calls by dose curve; tested in A549 cells; also: potency is read from the fitted curve at half-maximal effect; nearly all actives have a fitted effect of over 35% in size
VACV Venus inh – vaccinia inhibition (Venus reporter) | Vaccinia virus Venus reporter expression, fluorescence | Potency, µM (doses to about 36.5 µM), for inactives: at the highest dose activity change, negative = inhibition, most hits filed as inhibitors | 330,000 compounds, 0.46% hits; calls by dose curve; tested in A549 cells; also: potency is read from the fitted curve at half-maximal effect; nearly all actives have a fitted effect of over 30% in size
MARV entry inh – Marburg virus entry inhibition; Marburg virus pseudotyped entry inhibition, cell reporter; Potency, µM (series often up to 37.8 µM), for the others: at the highest dose activity change, negative = inhibition, usual class: inhibitors; 300,000 compounds, 1.8% hits; calls by dose curve; tested in HEK293 cells; also: potency is read from the fitted curve at half-maximal effect
HCV inh – HCV inhibition; Huh7.5.1 HCVcc-Cre infection, luciferase reporter, 44 h; Potency, µM (doses to about 41.8 µM), for the others: top-dose activity change, negative = inhibition, actives largely listed as inhibitors; 340,000 compounds, 3.4% hits; AID 651820; active = well fitted inhibition curve with a large enough effect; inconclusive = small, poorly fitted or top-dose-only effect, or another doubt; inactive = no such curve, though single readings can be large or run the other way; also: potency is read from the fitted curve at half-maximal effect
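Cells seeded at 1,000/well and cultured 4 h, then compounds added followed by HCVcc-Cre virus (~0.5 moi). After 44 h further culture, luciferase substrate was added, plates held 15 min at room temperature, and luminescence read for 15 sec.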
Lassa entry inh – inhibitors of Lassa virus binding or cell entry; Potency, µM (top dose mostly 37.9 µM), without a hit: top-dose activity change, negative = inhibition, hits mostly inhibitors; AID 540256; 300,000 compounds, 1.2% hits; Lassa virus pseudotype entry inhibition, cell reporter; calls by dose curve; tested in HEK293 cells; also: potency is read from the fitted curve at half-maximal effect; nearly all actives have a fitted effect of over 50% in size
HCMV antiviral – blocks human cytomegalovirus replication. activity change, negative = inhibition, % at 57.5 µM. 410,000 compounds, 4.5% hits. HFF cells, HCMV-luciferase reporter, 72 h; hits give low values; in the data active = activity change below about -60%; inconclusive = no clear call, values can overlap the other calls; inactive = above about -39%
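After 16 h attachment at 37C, HFF cells received test compound and HCMV-luciferase (1 PFU/cell); reporter luminescence read 72 h later, data normalized against buffer-only and known inhibitor Salinomycin.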
* hit, by the source's call; i = inactive; u = inconclusive; x = no result shown; ! = not active in a repeat; [ ] = dose if it differs, or a comment. % is scaled to controls: 0 for no effect and ±100 for the full control effect.

SMILES | VACV mCherry inh | VACV Venus inh | MARV entry inh | HCV inh | Lassa entry inh | HCMV antiviral
Cc1cccc2cc(C#N)c(SCC(=O)N3CCC(C)CC3)nc12 | x | -26% | 4% | u | -10% | -5
Nc1nc(N2CCN(C(=O)c3ccco3)CC2)nc2ccc(Br)cc12 | x | x | u | 11µM* | u | x
O=S(=O)(Nc1ccc(N2CCCCC2)cc1)c1ccc(F)cc1F | -25% | -21% | -6% | u | 1% | -60*
CCN(CC)CCCNC(=O)c1ccc(N2CCCCC2)c(NS(=O)(=O)c2ccc(C)cc2)c1 | x | x | 15µM* | -11% | 11% | -34
CN(C)c1ccc(/C=N/NC(=O)c2ccccn2)cc1 | -12% | -13% | u | -8% | u | 106
C[C@H](CCC(=O)NCC(=O)O)C1CC[C@H]2C3CC[C@@H]4C[C@H](O)CC[C@]4(C)C3C[C@H](O)[C@]12C (some centres undefined) | i | -11% | x | x | x | x
O=C(NCc1cccnc1)c1cc(S(=O)(=O)N2CCCCC2)ccc1Cl | -8% | -9% | -8% | -5% | 24% | -26
CCc1nc2cc(C(=O)N3CCCN(C=O)CC3)cc(NC(=O)c3ccccc3OC)c2n1C | -7% | 0% | x | x | x | x
Cc1cc(N2CCOCC2)ccc1/C=C\[N+](=O)[O-] | u | 10µM* | u | u | 21µM* | -98*
O=C(Nc1ccc(NC(=S)NC(=O)c2ccccc2Cl)cc1)c1cccc(Cl)c1 | x | -29% | u | 25µM* | u | 11
Cc1ccc(C)c(CN2C[C@H](Sc3nc4ccccc4[nH]3)C[C@H]2C(=O)N2CCCN(C)CC2)c1 | -18% | -9% | x | x | x | x
CSc1ccc(CNc2ncc(-c3ccccc3)n2C)cc1 | -16% | -14% | x | x | -1%[46.1 µM] | 9
Cc1ccc(CNC(=O)CN2C(=O)COc3ccc(S(=O)(=O)Nc4ccccc4)cc32)cc1 | -2% | -6% | x | x | 10%[46.1 µM] | 27
COc1cc(Cl)c(C)cc1NC(=O)CCc1nc2cccnc2n1-c1ccccc1 | -15% | -11% | 4%[46.1 µM] | x | -3%[46.1 µM] | 12
COc1cc(-c2nnc3sc(C4CCCCC4)nn23)cc(OC)c1OC | u | 5.6µM* | u | u | u | x
O=C(c1ccoc1)N1CCN(c2cc(-c3ccccc3)nc3cc(-c4ccccc4)nn23)CC1 | u | u | x | x | x | -98*
COc1ccc2nc(N=Nc3ccc(O)c4ccccc34)sc2c1 | i | -18% | u | u | u | -76*
Nc1ccc(Cl)cc1/C(=N\O)c1ccccc1 | x | x | -22% | x | x | x
COc1ccc(CN2C(=O)C(C)Nc3ncnc(N4CCc5ccccc5C4)c32)cc1 (centres undefined) | -24% | -21% | x | x | x | -17
CC(C)c1ccc(NC(=O)C(Cc2ccccc2)NS(=O)(=O)c2ccc3c(c2)CCC(=O)N3)cc1 (centres undefined) | -3% | -12% | -17%[46.1 µM] | x | -12%[46.1 µM] | -9
O=C(Nc1ccccc1)c1nc(S(=O)(=O)Cc2ccccc2F)ncc1Cl | -12% | -16% | x | x | x | x
O=C(CN1C(=O)c2ccccc2S1(=O)=O)c1ccccc1 | x | -12% | u | -4% | 4µM* | -65*
CCOc1ccc(NC(=O)c2nc(S(=O)(=O)Cc3ccccc3F)ncc2Cl)cc1 | u | u | u | x | u | -100*
Cc1ccc(-n2cnc3scc(-c4cccs4)c3c2=O)cc1 | -14% | -23% | -14% | 11µM* | -1% | 21
COc1cccc(NC(=O)c2c(C(=O)Nc3ccccc3)sc3nc(C)cc(=O)n23)c1 | -8% | -5% | 2%[46.1 µM] | x | -3%[46.1 µM] | -24
SMILES | VACV mCherry inh | VACV Venus inh | MARV entry inh | HCV inh | Lassa entry inh | HCMV antiviral
COc1ccc(CC(=O)NC2CC(=O)N(c3ccc(C)c(C)c3)C2)cc1OC (centres undefined) | -11%[7.34 µM] | -5%[7.34 µM] | x | x | -5%[46.1 µM] | -7
N#C/C(=N/Nc1ccc([N+](=O)[O-])cc1)C(=N)N1CCCCC1 | i | -13% | -25%[46.1 µM] | 3% | u | 48
CCCCC/C=C\C=C\[C@H](O)CCCCCCCC(=O)O | -20%[0.293 µM] | -18%[0.293 µM] | x | x | x | x
COc1ccc(COC(=O)NN=C2C[C@@H](O)[C@@H](O)[C@@H]3[C@H]4C(=O)N([C@@H](C)c5ccccc5)C(=O)[C@@H]4CC[C@H]23)cc1 | x | x | -1%[14.2 µM] | x | u | x
Oc1cc2c(cc1O)C(c1ccccc1)CNCC2 (centres undefined) | -15% | -11% | 16µM*! | -23% | u | -31
O=C(N/N=C/c1ccncc1)c1ccccn1 | x | x | x | -4% | x | x
O=S(=O)(c1ccc(OCC(O)CN2CCN(c3ccc(F)cc3)CC2)cc1)N1CCOCC1 (centres undefined) | -8% | -23% | 2% | -24% | -21% | -16
O=C1NC(=O)C(=Cc2cc3c(cc2[N+](=O)[O-])OCO3)C(=O)N1 | -3% | -1% | -2%[46.1 µM] | 1% | 1% | -63*
CC(=O)c1ccc(NC(=O)c2cc3sccc3n2Cc2ccc(Cl)cc2)cc1 | -11% | -12% | 2%[46.1 µM] | x | 1%[46.1 µM] | 38
COc1ccc(/C=C2\Sc3ccc(C(=O)NCc4cccnc4)cc3N(C)C2=O)cc1OC | i | -13% | u | 8.9µM* | u | -27
CCOC(=O)c1ccc(NC(=S)NC(=O)c2cncc(Br)c2)cc1 | -13% | -8% | 5%[46.1 µM] | 1% | 14% | -72*
COc1ccc(NC(=O)CN2C(=O)CC(c3ccco3)Sc3ccccc32)cc1OC (centres undefined) | -11% | -6% | 9%[46.1 µM] | x | x | -27
COc1ccc(C2CC(=O)c3cnc(Nc4cc(C)cc(C)c4)nc3C2)cc1 (centres undefined) | x | x | -11% | -27% | 0.46µM* | -14
O=C(Nc1ccc(Cl)c([N+](=O)[O-])c1)C(Sc1ccccc1)c1ccccc1 (centres undefined) | -20% | u | u | u | u | -102*
COc1ccc(C(=O)NCCS(=O)(=O)NCc2ccccc2)cc1 | i | -9% | -19% | -1% | -1% | -98*
O=C(/C(=N/N=C/c1ccc(O)c(O)c1O)c1ccccc1)c1ccccc1 | -22% | -27% | u | u | 8.9µM* | 14
COc1ccc(Nc2oc(COc3ccc(Cl)cc3)nc2C#N)cc1 | -20% | -16% | u | u | u | -78*
CCOC(=O)C1(CCOc2ccccc2)CCN(Cc2ccc(OC)cc2)CC1 | x | x | x | 13µM* | x | -32
Cc1cc(C)n(-c2ccc(C(=O)Nc3ccc(C)c(S(=O)(=O)N4CCOCC4)c3)cc2)n1 | u | -24% | 10µM* | u | u | -83*
COc1ccccc1/C=C/C=N/N1CCN(c2ccccn2)CC1 | x | -1% | -17% | -13% | -14% | -64*
C=C[C@]1(C)C=C2CCC3[C@](C)(CCC[C@@]3(C)C(=O)O)C2CC1 (some centres undefined) | -1% | -8% | x | 2.2µM* | x | x
